From PubChem
In the library only some 12% were active in any assay of this set; here they are far more common.
Pf growth 96h – inhibits malaria parasite growth, 96 h. 320,000 tested, 6.9% active. P. falciparum luciferase reporter growth, 96 h. Potency, µM (series often up to 28.7 µM), for the others: at the highest dose activity change, negative = inhibition, hits mostly inhibitors; also: % is scaled to controls: 0 for no effect and ±100 for the full control effect
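Erythrocytes infected with luciferase-expressing P. falciparum were dispensed at 2% hematocrit and 0.05% parasitemia (final), then incubated with compounds 96 hours at 37 C in 5% CO2. Luminescence after detection reagent addition reported growth.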
Pf growth 48h – inhibits P. falciparum growth in the first generation, 48 h; P. falciparum luciferase growth in erythrocytes, 48 h; Potency, µM (series often up to 28.7 µM), for the others: at the highest dose activity change, negative = inhibition, hits mostly inhibitors; 310,000 tested, 5.9% active; also: % is scaled to controls: 0 for no effect and ±100 for the full control effect
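First compound was added to culture medium, then infected red cells at 0.1% parasitemia and 2% hematocrit (final). After incubation at 37 C under 5% CO2, luciferase detection reagent was dispensed and light output recorded.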
HCV inh – inhibitors of hepatitis C virus infection | Potency, µM (highest dose often 41.8 µM), for the others: at the highest dose activity change, negative = inhibition, actives largely listed as inhibitors | AID 651820 | 340,000 tested, 3.4% active | Huh7.5.1 HCVcc-Cre infection, luciferase reporter, 44 h; also: % is scaled to controls: 0 for no effect and ±100 for the full control effect
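HCVcc-Cre virus at an moi near 0.5 was added right after compound to cells cultured 4 h from seeding (1,000 cells/well). Luciferase activity was determined 44 h later, 15 min after substrate addition at RT.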
NS1 inh – inhibitors of influenza NS1 protein function. Potency, µM (doses to about 46.1 µM), inactives show top-dose activity, positive = more growth. 270,000 tested, 0.4% active. AID 2326; calls by dose curve; also: actives are rising curves; nearly all actives have a fitted effect of over 50% in size
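Recovery from NS1-induced slow growth read by OD600 in budding yeast switched to galactose assay medium (pH 6.0, -URA) at 1:100 dilution. Compound 23 nl per well; the matching strain lacking NS1 serves as control.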
SARS PLP yeast – inhibitors of SARS-CoV papain-like protease in yeast | S. cerevisiae expressing SARS-CoV PLpro, growth rescue | Potency, µM (top dose mostly 32.9 µM), for inactives: top-dose activity, positive = growth rescue, actives largely listed as activators | 330,000 tested, 0.19% active; calls by dose curve; also: 0% is about no effect; nearly all actives have a fitted effect of over 55% in size
AMA1-RON2 inh – inhibitors of Plasmodium falciparum AMA1-RON2 interaction; AlphaScreen AMA1-biotinylated RON2 peptide binding; Potency, µM (top dose mostly 58.2 µM), for inactives: top-dose activity change, negative = inhibition, hits mostly inhibitors; 360,000 tested, 0.2% active;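 also: 0% = vehicle wells and -100% = peptide control; nearly all actives have a fitted effect of over 45% in size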
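AMA1 (3D7) with his tag at 25 nM final met compounds first, then biotinylated RON2 peptide at 25 nM; detection used donor plus acceptor beads, 10 µg/mL apiece, read by AlphaScreen after 30 min at room temperature.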
Active calls of the source: *; ? = inconclusive; . = no result shown; ! = a repeat was not active. Unless noted, calls follow the shape of the dose curve; as a rule, active = well fitted curve in the direction sought with a large enough effect; inconclusive = small, poorly fitted or top-dose-only effect, or another doubt; inactive = no such curve, though single readings can be large; an effect the other way counts as inactive or inconclusive. Potency is read from the fitted curve at half-maximal effect.

SMILES	Pf growth 96h	Pf growth 48h	HCV inh	NS1 inh	SARS PLP yeast	AMA1-RON2 inh
C=C(C)CN1CCN(S(=O)(=O)c2ccc(C)c(N(C)S(=O)(=O)c3ccc(C)cc3)c2C)CC1	-17.6%	10.4µM*	?	-4.1%	-6.7%	-24.0%
COC(C)(C)CCCC(C)C/C=C/C(C)=C/C(=O)OC(C)C (stereo unspecified)	15.1µM*!	?	-7.8%	.	-4.7%	1.5%
Cc1noc(C)c1COc1ccc(C(=O)OCC(=O)Nc2c(C)n(C)n(-c3ccccc3)c2=O)cc1	?	-11.7%	15.6%	3.7%	0.7%	7.3%
N#Cc1c(C(F)(F)F)cc(-c2ccccc2)nc1SCC(=O)Nc1sc2c(c1C#N)CCC2	11.7µM*	?	-5.1%	6.0%	0.9%	-15.4%
CC12COC3(P(=O)(c4ccccc4)c4ccccc4)CC1CCC23CP(=O)(c1ccccc1)c1ccccc1 (stereo unspecified)	0.928µM*	1.17µM*	14.8%	.	-1.0%	-17.8%
NS(=O)(=O)c1cccc(C(=O)OCC(=O)NC2CCCc3ccccc32)c1 (stereo unspecified)	.	.	-24.5%	.	-4.1%	-1.6%
CN1CCC(=C2c3ccccc3C=Cc3ccccc32)CC1	?	11.7µM*!	?	-10.1%	4.6%	-9.4%
Cn1nc(C(=O)NCc2cccs2)c2ccccc2c1=O	?	-4.5%	-4.3%	-4.5%	14.4%	-0.8%
Clc1cc2cccnc2c2ccccc12	1.1%	6.4%	-8.7%	-2.2%	-24.9%	24.8%
CCN(CC)CCCCNc1ncc2cc(-c3cc(OC)cc(OC)c3)c(NC(=O)NC(C)(C)C)nc2n1	9.28µM*	?	?	-12.5%	9.1%	-0.9%
COCCNc1c(-c2cc3ccc(C)c(C)c3[nH]c2=O)nc2ccccn12	-15.2%	65.1%	-17.8%	2.5%	-1.8%	-17.0%
COc1cc(NC(=O)c2cc(C(C)C)on2)cc(OC)c1OC	?	.	-25.8%	-21.2%	-6.6%	19.9%
COc1cc(C2C3=C(COC3=O)OC(C)(C)Oc3cc4c(cc32)OCO4)cc(OC)c1OC (stereo unspecified)	.	.	?	.	.	-16.5%
CCCCCC(C)N (stereo unspecified)	12µM*	?	.	.	.	.
CN(CCNC(=O)c1ccc(CS(=O)(=O)c2ccc(Br)cc2)o1)CCc1ccccc1	?	-14.7%	-3.8%	-0.6%	0.9%	12.9%
O=[N+]([O-])c1nn(-c2ccc3c(c2)OCCO3)n(O)c1=NCCCO	42.4%	23.6%	11.2µM*	-5.0%	3.0%	4.7%
CCc1ccccc1NC(=O)CSc1nc2n[nH]c(C)c2c(=N)n1-c1ccc(OC)cc1	31.8%	?	11.2µM*	9.3%	20.5%	19.6%
Cn1cc(/C=C/C(=O)N2CCCC(C(=O)c3cccc(C(F)(F)F)c3)C2)cn1 (stereo unspecified)	4.15µM*	4.6%	-7.7%	-0.6%	0.0%	1.8%
COc1ccc(Cl)cc1N(CC(=O)N1CCCC1)S(=O)(=O)c1ccc(C)cc1	?	-27.5%	5.9%	6.3%	-0.4%	1.1%
Cc1cc(C)cc(OCC(=O)OCCN2C(=O)c3ccccc3C2=O)c1	-8.7%	.	7.9%	-16.8%	-0.1%	17.1%
Cc1cc(N2CCCC2)nc(SCC(=O)c2ccccc2)n1	9.4%	42.7%	-18.0%	10.4%	-13.0%	6.8%
COC(=O)[C@@H]1CC[C@H](C)[C@@H](c2ccc(C)cc2)N1C(=O)c1ccc(/C=N/OC[C@@H](O)COCc2ccco2)cc1	6.57µM*	6.57µM*	?	-24.2%	-0.9%	.
CCc1n(CC(O)COCC2CC=CCC2)c2ccccc2[n+]1C (stereo unspecified)	26.6%	?	23.8%	1.0%	-1.3%	-4.5%
Cc1ccc(S(=O)(=O)N2CCN(C(=O)C3CCN(c4ncnc5sc(C)c(C)c45)CC3)CC2)c(C)c1	.	.	4.47µM*	.	.	-1.3%
O=S(=O)(c1cc(F)ccc1F)N1CCN(c2ncnc3ccccc23)CC1	.	.	3.16µM*	.	-14.6%	-1.5%
SMILES	Pf growth 96h	Pf growth 48h	HCV inh	NS1 inh	SARS PLP yeast	AMA1-RON2 inh
CCC(C)NC(=S)Nc1ccc2nc(N3CCN(CC)CC3)cc(C)c2c1 (stereo unspecified)	?	0.0%	?	-7.6%	0.9%	-5.3%
Cc1ncoc1C(=O)N1CCc2c([nH]c3ccccc23)C1C(C)(C)C (stereo unspecified)	?	?	11.0%	-0.9%	-0.1%	-8.6%
Cc1ccccc1NC(=O)Cc1nc(COC(=O)c2ccc(Cl)c(S(N)(=O)=O)c2)cs1	13.1µM*	?	-28.6%	.	2.0%	8.3%
CCc1cc(C(=O)N=Nc2c(O)[nH]c3ccc([N+](=O)[O-])cc23)c2ccccc2n1	?	-9.5%	?	?	14.4%	-5.0%
Cc1sc2ncnc(NCc3ccccc3)c2c1C	?	-2.4%	5.62µM*	-31.2%	2.1%	6.4%
Cc1ccc(O)c(C(=O)c2cnc3c(c2)COc2ccccc2-3)c1	?	4.15µM*	10µM*	-25.7%	-51.1%	?
O=C(CN1CCN(C(=O)c2cc(C3CC3)nn2-c2ccccc2)CC1)Nc1ccc(F)cc1	.	.	.	.	.	4.7%
Cc1ccc(NC(=O)c2ccc(S(=O)(=O)NCc3cccnc3)cc2)c(C)c1	3.1%	11.1%	-20.5%	2.5%	0.8%	-12.2%
CC(C)C[C@@H](CO)NS(=O)(=O)c1c(F)cccc1F	.	.	3.55µM*	.	.	16.8%
CCOC(=O)/C=C(C)/C=C/CC(C)CCCC(C)C (stereo unspecified)	-104.2%	-0.4%	.	.	.	.
Cc1nc(SCc2ccc(C#N)cc2)n[nH]1	13.1µM*	6.1%	15.1%	19.2%	1.8%	5.2%
COc1ccc(Nc2c3c(nc4c(-c5ccccc5)c(C)nn24)CCC3)cc1	5.86µM*	13.1µM*	9.9%	17.0%	-31.1%	41.2%
CCOC(=O)N1CCC(N2C(=O)c3ccccc3C2Nc2ccc(C)cc2)CC1 (stereo unspecified)	9.28µM*	.	11.0%	-76.1%	-1.3%	-18.0%
O=C1NC(=Nc2cccc(Cl)c2)SC1Cc1cccc(Cl)c1Cl (stereo unspecified)	10.4µM*	-10.2%	-25.0%	23.3%	0.2%	6.0%
CC(C)c1nc2sc3c(c2c(=O)[nH]1)CC(C)(C)OC3	26.9%	24.0%	-7.1%	3.5%	0.4%	-5.6%
N#CCC(=O)Nc1ccc(C(=O)N2CCN(c3ccccn3)CC2)cc1	?	-14.1%	5.6%	2.4%	-0.9%	8.2%
